# Experimental data as given in the supplement of paper PMC10681739.
# Biological target: RUNX1 (UniProt Q01196)
# Experiment: RUNX1 binding intensity (PBM fluorescence) in presence of ETS1, normalised to RUNX1-only experiment (arbitrary fluorescence units); higher = stronger binding
# Details: RUNX1 concentration 2 nM; ETS1 concentration 25 nM
# Method: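 Cooperative gcPBM on 36-bp genomic probes with neighbouring ETS1 and RUNX1 sites. Recombinant human RUNX1 (2 nM) was incubated alone or with ETS1 (25 nM) and detected with anti-RUNX1 antibody plus Alexa488 secondary. Values are medians over 4 replicate spots; the RUNX1+ETS1 data were normalised to the RUNX1-only data. The probes sit in constant array flanks that are not printed.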
# 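Further: Full-length recombinant human ETS1 or RUNX1 bound to double-stranded 36-bp genomic probes on microarrays, detected by protein-specific primary antibody and Alexa488 secondary, spot fluorescence as median of four replicate spots.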
# Sequence of RUNX1 (Q01196 whole entry): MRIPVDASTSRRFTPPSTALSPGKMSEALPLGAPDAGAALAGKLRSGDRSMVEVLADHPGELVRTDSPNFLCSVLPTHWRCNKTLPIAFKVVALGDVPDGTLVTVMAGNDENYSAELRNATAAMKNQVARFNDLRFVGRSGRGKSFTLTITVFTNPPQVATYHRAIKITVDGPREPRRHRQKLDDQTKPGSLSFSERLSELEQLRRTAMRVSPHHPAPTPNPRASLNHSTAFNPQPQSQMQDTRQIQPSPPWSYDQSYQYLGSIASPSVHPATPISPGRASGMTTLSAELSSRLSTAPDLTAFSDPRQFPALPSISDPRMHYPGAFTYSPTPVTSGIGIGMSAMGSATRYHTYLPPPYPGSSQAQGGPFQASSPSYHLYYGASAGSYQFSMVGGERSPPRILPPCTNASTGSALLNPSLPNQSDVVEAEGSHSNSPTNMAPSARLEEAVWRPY
row,Sequence,RUNX1 binding intensity
1,TTACACAACAGGAAACTATGTTTAGCGGTTAATCCA,1580
2,GGTGCCTGGGGAGGATGTGGGCTGACTGGGAGGGGT,974
3,CCCAGCCCTGCTGCCGGATGTGGTGAGGCCCAGGTG,5400
4,GATATGGCAGGAAGTAGGGCCTGGAAACCGCACGGC,2000
5,GGCGGTGACCGGAAGAGCTGAGTCACCGCAGGCGAC,1600
6,ACTGAACAAACCGGATGTGGTTGCCACCTGCAATCT,21800
7,CATGGGGAGGAGGAAGTGGTGGCGGCCGCAGGCCAG,1070
8,AGGTCGCCCTCCGGATGCGGTCCCCACACCGCCTGC,1490
9,GAAAAAAATGAGCTTCCTTTAACCACAACTGTATTA,2340
10,TCATGCTGCTTCCTGCCCAACCCGCAGTTCCGATAA,2350
11,AGCTGCATTTCCGGGCAGGCAATGAAACCACAGAGT,2370
12,GGCCCCTGCTTCCGGGTGTGACGCGAACCGCGGGCA,1400
13,GTTCAGCAGGAAGTGGATGTGGATGTGTGGTTGCCA,1290
14,CTGGGGAGGAAGCCTGAGGTGTGTGGTTTTGTTAAC,983
15,TGCCTCACCTCACATCCGTTTGTGGCTGCCGAGTGC,1880
16,TTTCTGACACTCTCAGGATGTGGGTTTTCACACTGT,1320
17,ACAACCCGGAAGTTGGCGCAGCGCGGTTGCCAATGG,1300
18,CTCACAGAGCAAGTAGGATGTGGTTTCCAGGGGCTG,1180
19,GCCGGCGGCCGGAAGTCTATCCCGCAGAAGCGCAGC,1900
